Sm TGR block: blocks Schistosoma mansoni thioredoxin glutathione reductase | Q962Y6 | purified TGR, DTNB reduction, TNB absorbance 405 nm | Potency, µM (highest dose often 114 µM), inactives show at the highest dose activity change, negative = inhibition, usual class: inhibitors | 3% of 360,000 active; note: % is set by controls: 0 for no effect and ±100 for the full control effect; nearly all actives have a fitted effect of over 60% in size
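Kinetic colorimetric format: TGR-catalysed, NADPH-driven DTNB reduction monitored via TNB absorbance. Enzyme dispensed at 20 nM; compound exposure 15 min at room temperature before reaction start.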
SARS PLP yeast: inhibitors of SARS-CoV papain-like protease in yeast; 0.19% of 330,000 active; Potency, µM (top dose mostly 32.9 µM), inactives show at the highest dose activity, positive = growth rescue, actives largely listed as activators; S. cerevisiae expressing SARS-CoV PLpro, growth rescue; calls by dose curve; note: 0% is about no effect; nearly all actives have a fitted effect of over 55% in size
NS1 inh: influenza NS1 inhibition; 0.4% of 270,000 active; Potency, µM (series often up to 46.1 µM), for the others: at the highest dose activity, positive = more growth; AID 2326; calls by dose curve; note: actives are rising curves; nearly all actives have a fitted effect of over 50% in size
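In this qHTS, NS1 from influenza A is expressed in budding yeast, where it slows growth. Cells are switched from glucose to 2% galactose medium (pH 6.0, -URA), treated with compound, and growth recovery is read at OD600.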
LmPK inh: LmPK (Leishmania mexicana) enzyme inhibition. Q27686. purified LmPK, Kinase-Glo ATP luminescence, 1 h. Potency, µM (doses to about 57.5 µM), inactives show top-dose activity change, negative = inhibition, actives largely listed as inhibitors. 0.37% of 290,000 active; note: % is set by controls: 0 for no effect and ±100 for the full control effect
Target sequence (Q27686 whole entry, looked up): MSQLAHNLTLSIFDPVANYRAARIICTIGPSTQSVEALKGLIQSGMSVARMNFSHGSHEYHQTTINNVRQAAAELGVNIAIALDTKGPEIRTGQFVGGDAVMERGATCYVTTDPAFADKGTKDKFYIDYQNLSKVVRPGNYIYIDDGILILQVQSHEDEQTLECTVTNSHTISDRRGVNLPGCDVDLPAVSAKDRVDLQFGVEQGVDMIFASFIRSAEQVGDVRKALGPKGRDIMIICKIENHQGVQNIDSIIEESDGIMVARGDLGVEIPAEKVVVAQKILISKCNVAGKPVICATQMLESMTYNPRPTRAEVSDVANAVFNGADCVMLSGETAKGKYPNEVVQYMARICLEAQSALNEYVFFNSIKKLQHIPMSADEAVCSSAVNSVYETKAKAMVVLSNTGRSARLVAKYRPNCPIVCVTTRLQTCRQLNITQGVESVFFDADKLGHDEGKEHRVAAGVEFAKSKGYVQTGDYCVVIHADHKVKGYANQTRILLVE
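Purified LmPK (0.1 nM) converted ADP (0.1 mM) to ATP with PEP (0.5 mM) in imidazole buffer pH 7.2 with KCl and MgCl2, 1 h at room temperature. ATP was read by Kinase-Glo luminescence; data normalized to uninhibited and no-enzyme controls.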
RE007 growth inh: less growth of the S. pombe RE007 Vpr strain; Potency, µM (highest dose often 92.2 µM), for inactives: at the highest dose activity change, negative = less growth, usual class: inhibitors; AID 651644; S. pombe RE007 Vpr strain, BacTiter-Glo ATP luminescence, 24 h; 0.21% of 360,000 active; active = well fitted falling curve with a large enough effect; inconclusive = small, poorly fitted or top-dose-only effect; inactive = no such curve, though single readings can be large or run the other way; note: % is set by controls: 0 for no effect and ±100 for the full control effect; nearly all actives have a fitted effect of over 50% in size
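Fission yeast strain RE007, carrying one chromosomally integrated HIV-1 vpr copy, was seeded at OD 0.01 in PMG+AL medium with 23 nL pinned compound. After 24 h at 30 °C and 99% humidity, viability was read by BacTiter-Glo luminescence.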
Tb PYK inh: T. brucei pyruvate kinase inhibition. Q57TT1. TbPYK enzyme, Kinase-Glo Plus ATP luminescence, 45 min. Potency, µM (top dose mostly 76.8 µM), for inactives: at the highest dose activity, negative = inhibition, actives largely listed as inhibitors. 0.12% of 410,000 active; note: % is set by controls: 0 for no effect and ±100 for the full control effect; nearly all actives have a fitted effect of over 50% in size
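Readout: single end-point luminescence (Kinase-Glo Plus, 10 min). Reaction conditions were TbPYK/substrate plus 130 uM ADP, 45 min at RT, pH 7.2 TEA buffer. No-enzyme wells served as controls, and data were normalized before concentration-response fitting.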
* marks the source's active call; other numbers are inactive results; ? = inconclusive; · = no result shown; [ ] = dose if it differs, or a comment. Compounds with a hit are over-represented: about 3.3% of the library has one in this group of screens. Unless noted, calls come from the whole dose curve; as a rule, active = well fitted curve in the direction sought with a large enough effect; inconclusive = small, poorly fitted or top-dose-only effect, or another doubt; inactive = no such curve, though single readings can be large; an effect the other way counts as inactive or inconclusive. Potency is the fitted concentration of half-maximal effect.

SMILES | Sm TGR block | SARS PLP yeast | NS1 inh | LmPK inh | RE007 growth inh | Tb PYK inh
Cc1ccc(CNC(=O)CCC2CCCN(Cc3ccc4cccc(F)c4n3)C2)o1 (stereo unspecified) | 39.8µM* | 0.3% | -5.1% | 3.8% | -11.9% | -2.0%
CCn1c([N+](=O)[O-])nc2c1c(=O)[nH]c(=O)n2C | 25.1µM* | 16.8% | -1.0% | -8.7% | 2.6% | 2.0%
O=C(c1cc2nc(-c3ccco3)cc(C(F)(F)F)n2n1)N1CCc2ccccc2C1 | 50.1µM* | -2.6% | -88.5% | 7.8% | -0.3% | 2.4%
CCCNCCC(c1ccco1)c1ccccc1OC (stereo unspecified) | -8.3% | 3.0% | 26.6% | 2.4% | -7.6% | 2.1%
Cc1ccc(N2C(=O)/C(=C/c3ccco3)SC2=S)cc1 | -12.5% | -14.6% | 10.4% | 3.5% | -11.4% | 8.2%
COc1ccc(/C=C/C(=O)c2c(O)cc(C)oc2=O)c(OC)c1 | 0.0% | 1.9% | 7.2% | 14.1µM* | 0.0% | 2.5%
C[N+]1(C)C2CC[C@H]1CC(OC(=O)C(CO)c1ccccc1)C2 (stereo partly specified) | -8.2% | · | · | · | -0.9%[18.4 µM] | -2.5%
CCNCc1ccccc1OCc1ccccc1 | 2.8% | 1.2% | -2.3% | 0.0% | -11.7% | 2.3%
COCCn1c(C)cc(/C=C(\C#N)C(=O)OCC(=O)Nc2ccc(S(N)(=O)=O)cc2)c1C | 39.8µM* | 1.1% | · | · | -6.2% | -3.7%
COc1ccc(-c2csc(NC(=O)C3=COCCO3)n2)c(OC)c1 | -7.8% | -3.4% | · | · | ? | 6.4%
C[C@H](C(=O)c1ccccc1)C(c1ccccc1)N1CCOCC1 (stereo partly specified) | · | · | 0.0% | · | · | ·
N#C/C(C(=O)c1ccccc1)=C1/CCCCCN1 | 2.0% | 4.8% | -13.7% | -17.7% | 28.2µM* | -0.1%
CCc1nc2ccc(C(=O)Nc3ccc(NC(C)=O)cc3)cc2nc1CC | 0.3% | 4.8% | -2.8% | 0.2% | 3.7% | 0.6%
COc1ccc(NC(=O)CSC2CC(=O)N(c3ccc4c(c3)OCCO4)C2=O)cc1 (stereo unspecified) | 44.7µM* | -12.0% | -13.7% | -0.6% | 17.6% | -1.5%
CCCCCCCCCCCCCCC(O)C[N+](C)(CCO)CCO (stereo unspecified) | · | · | · | · | 31.6µM* | -0.7%
Cc1cc(C)c(-c2csc(NC(=O)C3=COCCO3)n2)cc1C | 1.3% | 0.3% | · | · | 12.6µM* | 0.1%
CCOc1cc(CNc2ccc(O)cc2)cc(Br)c1OCc1ccccc1 | -1.2% | · | · | · | · | -33.8%
CCCCCCCCCC[N+](C)(C)CC/C=C1/c2ccccc2Sc2ccc(Cl)cc21 | 17.8µM* | -1.8% | -4.3% | 1.4% | · | 0.8%
Cc1sc2ncn(-n3c(C)ccc3C)c(=O)c2c1C | ? | 3.4% | -11.8% | 2.1% | 5.5% | -1.9%
Cc1ccc(-c2nnnn2-c2ccc(C)cc2)cc1 | 10.2% | -3.9% | · | 8.7% | -2.3% | -3.8%
CC(=O)Nc1ccc2c(c1)CCCC2=O | 31.6µM* | -0.6% | -4.1% | -3.9% | -12.0% | 0.3%
COc1ccccc1C1C(C#N)=C(N)Oc2cc(C)n(CCCn3ccnc3)c(=O)c21 (stereo unspecified) | 50.1µM* | 2.7% | -5.1% | 1.1% | -2.4% | 5.8%
CCOc1ccc(C=C2C(=O)NC(=S)NC2=O)cc1OCC | · | · | · | · | 21.2% | ?
OC(C#CCN1CCOCC1)c1cccs1 (stereo unspecified) | 28.2µM* | 8.5% | 5.3% | -1.7% | 16.2% | -4.9%
Cc1ccc(-n2c(=O)c3oc4ccccc4c3n(CC(=O)Nc3ccc(F)c(Cl)c3)c2=O)cc1C | 3.4% | · | · | · | · | 3.3%
SMILES | Sm TGR block | SARS PLP yeast | NS1 inh | LmPK inh | RE007 growth inh | Tb PYK inh
CC(=O)COc1ccc2c(c1C)O/C(=C\c1ccco1)C2=O | 20µM* | 4.5% | -1.4% | 6.0% | ? | 3.5%
O=S(=O)(NC(=S)NC1CCCCC1)c1ccc(Cl)cc1 | 12.6µM* | -1.0% | -49.8% | -2.9% | -17.0% | -0.1%
NC(=O)CCC1NC(=O)C(Cc2ccccc2)NC(=O)C(Cc2ccc(O)cc2)NC(=O)CCSSCC(C(=O)N2CCCC2C(=O)NC(CCCN=C(N)N)C(=O)NCC(N)=O)NC(=O)C(CC(N)=O)NC1=O (stereo unspecified) | · | · | · | · | · | 5.8%
Cc1c(O)c(CN2CCCC2)cc2c3c(c(=O)oc12)CCC3 | ? | -11.6% | 11.2% | 6.6% | -4.2% | -4.0%
N/C(=N\OC(=O)c1ccc(F)cc1)c1ccc(Br)cc1 | 2.4% | -5.4% | -50.6% | -1.8% | -27.8% | -3.4%
Cc1ccc(-c2nn(-c3ccccc3)cc2C=O)o1 | 12.6µM* | -6.2% | · | -1.3% | ? | -5.7%
COc1ccc(C2=CC(c3sccc3C)n3nnnc3N2)cc1 (stereo unspecified) | 35.5µM* | -2.2% | 8.4% | 4.2% | -19.7% | -17.7%
CCOc1ccccc1C1C(C#N)=C(N)Oc2cc(C)n(Cc3ccccn3)c(=O)c21 (stereo unspecified) | 35.5µM* | -0.5% | 8.4% | -0.6% | 4.0% | -19.7%
Cc1ccc(S(=O)(=O)NC(=O)NC2CCCCC2)cc1 | · | · | · | · | · | 4.0%
COC(=O)c1cccc(NC(=S)Nc2cccc(Cl)c2C)c1 | -25.1% | 11.3% | -11.7% | 0.4% | -1.3% | -7.2%
O=C(CC(c1ccc(F)cc1)c1ccco1)Nc1nccs1 (stereo unspecified) | 39.8µM* | -2.1% | 2.5% | 1.8% | 11.3% | -0.4%
CCOC(=O)[C@H](CCc1ccccc1)N[C@@H](C)C(=O)N(CC(=O)O)C1Cc2ccccc2C1 | · | · | · | · | · | 3.0%
Cc1sc2c(c1C)CN(C1CC(C)(C)NC(C)(C)C1)CN2C(=O)c1ccco1 | 25.1µM* | -2.8% | -8.2% | -4.2% | · | ·
CCOC(=O)C1CCN(C(=O)Cc2ccc(C)cc2)CC1 | -26.0% | 5.2% | 0.0% | 5.7% | -9.6% | 4.6%
O=C(NCc1ccccc1)c1ccc2nccnc2c1 | -2.5% | 5.8% | -53.3% | 3.0% | 12.4% | -2.8%
